Compound activity from PubChem BioAssay.
This is one part of a sample in which hits are shown more often than they occur.
Pf Dd2 growth: Plasmodium falciparum Dd2 growth inhibition | P. falciparum Dd2 growth, SYBR Green, 72 h | 120,000 compounds, 4.3% hits | Potency, µM (titrated, usually from 28.9 µM), usual class: inhibitors; active = well fitted inhibition curve with a large enough effect; also: nearly all actives have a fitted effect of over 65% in size
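Readout: SYBR Green fluorescence, 485 nm excitation, 535 nm emission, after ~16 h lysis at 37C. Before that, Dd2-infected red cells (2.5% hematocrit) grew 72 h with compound, 29 uM top final concentration.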
Each line names hits and unclear results; the compound was inactive in the other large screens.

CC1=C[C@@H](CN)[C@H](C(C)C)C[C@H]1Cc1nc2ccc(Cl)cc2[nH]1	Pf Dd2 growth 11µM
CC(C)c1ccc(N2C(=O)CSC23C(=O)N(Cc2ccccc2)c2ccccc23)cc1 (centres undefined)	none
COc1ccc(OCC(=O)N2CCN(CCc3ccncc3)CC2)cc1	none
CNC(=O)C1(N2CCC[C@H]2C(=O)NCCc2ccccn2)CCCCC1	none
COc1ccc(-c2nc(C(C)C)nc3c2CCN(C(=O)c2ccccc2)CC3)cc1	none
CN1CCN(Cc2nc(C3(O)CCN(C4CCCC4)CC3)cs2)CC1	none
COc1cccc(-c2nc(N3CCOCC3)cc3c2CN(CC2CC2)C3=O)c1OC	none
CCN(CC)CCn1c(=N)n(CCOc2ccccc2Cl)c2ccccc21	Pf Dd2 growth 4.5µM
O=C(Cn1ncc2c3ccccc3n(Cc3ccc(F)cc3)c2c1=O)NC1CCCCCC1	none
Cc1ccc(C)c(N2CCN(C(=O)Cn3c(C)c4cnn(-c5ccccc5)c(=O)c4c3C)CC2)c1	none
O=C(CCc1cc2ccccc2[nH]c1=O)NCc1ccco1	none
CN(Cc1cccnc1)c1nc2c(c(=O)[nH]1)CCN(Cc1ccc(Cl)cc1F)CC2	none
Cc1noc(C2CC3(CCN(C(=O)c4n[nH]c(=O)c5ccccc45)CC3)CN2C)n1 (centres undefined)	none
Cc1ccc(-c2cc3c(=O)n(CCNC(=O)c4cccc(Cl)c4)ccn3n2)cc1C	none
COc1ccc(N2CCN(c3nc(C(=O)NC4CC4)cs3)CC2)cc1	none
COc1ccc(Cl)cc1NC(=O)CCC1CCCN(C(=O)CCc2scnc2C)C1 (centres undefined)	none
COc1ccc(C(=O)Nc2ccc(-c3noc([C@@H]4CCCN4Cc4ccc(F)c(F)c4)n3)cn2)cc1	none
O=C1C[C@H]2CC[C@@H](CN1CC(=O)N(Cc1c(F)cccc1Cl)C1CC1)N2	none
COCCN1CCCCCC(O)c2cc(C(=O)NCCc3c[nH]c4ccccc34)ccc21 (centres undefined)	Pf Dd2 growth 5µM
COc1ccccc1N1CCN(C(=O)c2cc3c(-c4ccccc4F)nn(C)c3s2)CC1	Pf Dd2 growth 11.2µM
CC1=C[C@@H](CN2CCC(C(N)=O)CC2)[C@H](C(C)C)C[C@H]1Cc1nnc(C)o1	none
COc1ccc(CN2CCCOC(CN3CCCCC3)C2)cc1C(=O)O (centres undefined)	none
CC1=C[C@@H](CN2CCC(CO)CC2)[C@H](C(C)C)C[C@H]1Cc1nnc(-c2ccccc2)o1	none
Cn1ccc2c(C(=O)NCCc3cnc[nH]3)nc(-c3cccc(CO)c3)cc21	none
COc1ccc(NC(=O)c2sc3nc4c(cc3c2N)CN(Cc2ccccc2)CC4)cc1	none
Cc1ccc(NC(=O)CSc2nc3ccc(NC(=O)c4ccco4)cc3s2)c(C)c1	none
CCN(Cc1ccncc1)C(=O)c1cc(-c2cnc(C)nc2)nc2c(C)cccc12	none
O=c1c2cc3c(cc2n(Cc2cccc(Cl)c2)c(=O)n1Cc1nc(-c2ccccc2)no1)OCO3	none
CCOCCOC1CCN(S(=O)(=O)c2cnn(CC)c2)CC1	none
Cc1ccc(NC(=O)c2cc3c(-c4ccccc4)nn(-c4ccccc4)c3s2)cc1	Pf Dd2 growth 2.8µM
Cc1cc(NC(=O)N2C[C@@H](F)C[C@H]2C(=O)N2CCCCC2)ccc1Br	none
COc1cccc(S(=O)(=O)N2CCN(C3CCN(CCC(C)C)C3=O)CC2)c1 (centres undefined)	none
O=C(c1ccc(Cl)nc1)N1CCc2nc(C3CC3)nc(-c3ccc(Cl)cc3)c2C1	none
CN(C)C[C@H]1O[C@H](Cc2cc(CN(C)Cc3ccccc3)on2)CC[C@@H]1O	none
CCc1ccc2c(c1)c(=O)c(S(=O)(=O)c1ccc(Cl)cc1)cn2CC	none
COc1ccccc1-c1ccc(CN2CCN(c3ccc(Cl)nn3)C(=O)C2)cc1	none
Cn1cc(CN2C[C@H](C(=O)Nc3ccc(F)cc3)C[C@@H]2c2cccc(C(F)(F)F)c2)cn1	none
COc1ccc(CCC(=O)NCCc2csc(-c3cccc(C)c3)n2)cc1	none
COc1ccc(CN2CCc3nc(C(C)C)nc(-c4ccc(O)cc4)c3CC2)cc1	Pf Dd2 growth 2.2µM
COc1ccc(CN(C)C(=O)C2CNCCO2)c2cccnc12 (centres undefined)	none
CCn1cc(CN(C)C(=O)CCC[C@H]2NC[C@@H]3C[C@H]2CN(Cc2ccccc2)C3)c(C)n1	none
O=C1CCC(C(=O)N2C[C@@H](COCC3CC3)[C@H](c3ccccn3)C2)=NN1	none
O=C(N1CCC2(CCNCC2)CC1)C1(S(=O)(=O)c2ccccc2)CC1	none
CC(C)c1cc(C(=O)NCCc2noc(C3CCCO3)n2)nc2ncnn12 (centres undefined)	none
c1cc(-c2nc(-c3ccc(OC4CNC4)cc3)no2)ccn1	Pf Dd2 growth 4µM
Cc1ccc(-c2[nH]c3ccccc3c2SCCNC(=O)c2ccc(S(=O)(=O)N(C)C)cc2)cc1	Pf Dd2 growth 8.9µM
CC1=C[C@@H](CNC2CCN(C)CC2)[C@H](C(C)C)C[C@H]1Cc1nc2ccc(F)cc2[nH]1	none
CC(C)n1c(C2CCN(C(=O)CN3CCCCCC3)CC2)nn(C)c1=O	none
COc1cccc(C(=O)N2CCC(N3C[C@H](O)C[C@H]3C(=O)N3CCc4ccccc4C3)CC2)c1	Pf Dd2 growth 1.41µM
Cc1ccc(-n2nc(C)c([C@H]3C=C[C@@H](OC(=O)Nc4cccc(F)c4)C3)c2C)cc1Cl	Pf Dd2 growth 11.2µM
